# Measured values: PubChem BioAssay
# Active and inactive are the calls of the source.
# Test: E. coli acrAB mutant growth effects, primary screen, E. coli filamentation inducers, strain DRC39, OD650, 48 h (AID 1179);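 note: screen aims at cell division blockers that make cells filament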
# Settings: E. coli DRC39 delta-acrAB growth, higher = more signal, called active from +8 up or from −8 down
row,SMILES,z-score
1,COCC(=C=CC[C@H](O)c1ccccc1OCCO)C[C@H](O)COCc1ccccc1,-0.456 (inactive)
2,O=C(NC1CC1)[C@@H]1c2ccccc2C(=O)N(Cc2ccc(OC(F)(F)F)cc2)[C@H]1c1ccc(CO)cc1,1.11 (inactive)
3,O=C1C2C=CC(C(O)c3c(F)cccc3Cl)N(Nc3ccc([N+](=O)[O-])cc3)C2C(=O)N1c1ccccc1 (configuration not stated),-0.194 (inactive)
4,C[C@@H]1NC(=O)C([C@@H](C)OCc2ccccc2)NC(=O)[C@@]23C(=O)N[C@@H](Cc4ccccc4)C2[C@H](C)[C@@]2(C)O[C@H]2C3/C=C/C/C=C\CNC1=O (some centres not stated),-0.426 (inactive)
5,CC1CC/C=C\[C@H]2OC34C=CCN(c5ccc(Cl)cc5)C(=O)[C@H]3N(CCCCCCO)C(=O)[C@]4(C)C2C(=O)O1 (some centres not stated),0.732 (inactive)
6,CC1=C([C@H](O)CCc2ccccc2)[C@H](CO)n2c(=O)n(-c3ccccc3)c(=O)n2C1,1.35 (inactive)
7,CCOC(=O)C[C@H]1[C@H](OC(=O)Cc2ccc3c(c2)OCO3)[C@@H](NC(=O)Cc2ccc(OC)cc2)c2cc(OCCCO)ccc2N1C(=O)Cc1ccc(OC)cc1,1.94 (inactive)
8,COc1ccc(C(O)C2C=CC3C(=O)NC(=O)C3N2Nc2ccc(Cl)cc2Cl)c2ccccc12 (configuration not stated),-0.626 (inactive)
9,C=C1C(=O)C=C2CN(C(=O)c3ccccc3)[C@@](Cc3ccc(OC)cc3)(C(=O)OC)[C@@H]12,-0.841 (inactive)
10,COC(=O)[C@@]1(Cc2ccccc2)[C@H]2c3cc(C(=O)N(C)C)n(Cc4ccc(S(C)(=O)=O)cc4)c3C[C@H]2CN1C(=O)c1ccccc1,-1.28 (inactive)
11,CCCNC(=O)[C@@]1(c2ccc([N+](=O)[O-])cc2)CC(=O)N(C(C)C)[C@@H]1c1ccc(CO)cc1,-0.508 (inactive)

# Test: RPMI8226 myeloma cell viability, profiling panel, resazurin fluorescence, basal, 24 h, PK04 Diversity Set (AID 1180);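 note: RPMI8826 multiple myeloma cell line at 5000 cells per well; test concentration not given here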
# Settings: higher = more signal
row,SMILES,z-score
1,COCCOC(=O)N1C(=O)[C@@]2(c3cc(C#Cc4ccc(OC)cc4)ccc31)[C@H](c1ccc(OCCO)cc1)N1[C@H](c3ccccc3)[C@H](c3ccccc3)OC(=O)[C@H]1[C@@H]2C(=O)NC[C@H](O)c1ccccc1,-0.508
2,CC1CC/C=C\[C@H]2OC34C=CCN(Cc5ccccc5)C(=O)[C@H]3N(CCCCCCO)C(=O)[C@@H]4C2C(=O)O1 (some centres not stated),1.15
3,[N-]=[N+]=Nc1ccccc1[C@@H]1OC(c2ccc(OCCCO)cc2)=N[C@]1(CCS(=O)(=O)c1ccccc1)C(=O)NCC(O)CO (some centres not stated),-0.315
4,COC(=O)[C@@]1(Cc2ccccc2)[C@H]2c3cc(C(=O)N(C)C)n(CCSC(=N)N)c3C[C@H]2CN1C(=O)c1ccccc1,-0.374
5,CC(C)[Si](C#CCCc1ccccc1)(O[C@H](c1ccccc1)c1cn(Cc2ccccc2)nn1)C(C)C,-0.052
6,O=C(NCc1ccc(F)cc1)[C@H]1C[C@H]2C(=O)N3CCC[C@H]3C(=O)N2[C@H]1c1ccc(O)cc1,0.379
7,COC(=O)[C@]1(Cc2ccccc2)N=C(c2ccc(OCCCO)cc2)O[C@@H]1c1ccccc1CN=[N+]=[N-],-7.14
8,CC(C)C[C@@H]1NC(=O)[C@@H]2C[C@H](C(=O)NCCCCCCNC(=O)CS)[C@H](c3cccc(OCCO)c3)N2C1=O,-0.458
9,O=C1O[C@@H](c2ccccc2)[C@@H](c2ccccc2)N2[C@@H](c3ccc(OCCO)cc3)[C@]3(C(=O)Nc4ccc(C#CCCO)cc43)[C@@H](C(=O)O)[C@H]12,0.104
10,CCCC[C@H]1C[C@@H]1[C@@H]1N(C(C)=O)[C@H](c2cccc(OC)c2)CC12CC2,1.43
11,C=C(COC)/C(=C/C[C@@H](OC(C)=O)c1ccccc1OCCO)c1cnc2ccccc2c1,-0.3
12,CN(C)CCCNC(=O)[C@@]1(C)c2ccccc2C(=O)N(Cc2ccc(OC(F)(F)F)cc2)[C@H]1c1ccc(CO)cc1,0.415
13,C=CC[C@]1(C(=O)NCC(O)CO)COC(c2ccc(OCCCO)cc2)=N1 (some centres not stated),-0.412
14,C=CCC(OC(C)=O)[C@@H]1[C@@H](N(Cc2cccc3ccccc23)C(=O)c2ccc(-c3ccccc3)cc2)c2cc(OCCCO)ccc2N1C(=O)Cc1ccc2ccccc2c1 (some centres not stated),0.193
15,CCCCCC1=C2CNC(CC(C)C)(C(=O)OC)C=C2C(C)C1=O (configuration not stated),-0.927
16,CN1C(=O)[C@@H]2[C@@H](CC(COc3ccccc3)=C3[C@@H](CCc4ccccc4)OB(O)C[C@@H]32)C1=O,-0.861
17,COC(=O)[C@@]1(Cc2ccc(OC)cc2)[C@H]2c3cc(C(=O)N4CCCC4)n(Cc4ccc(C(F)(F)F)nc4)c3C[C@H]2CN1C(=O)c1ccccc1,-2.32
18,C=CCC(OC(C)=O)[C@@H]1[C@@H](N(Cc2cc3ccccc3o2)C(=O)Cc2ccc(OC)cc2)c2cc(OCCCO)ccc2N1C(=O)c1ccc2ccccc2n1 (some centres not stated),-0.0391

row,SMILES,z-score
1,[N-]=[N+]=Nc1ccccc1[C@@H]1OC(c2ccc(OCCCO)cc2)=N[C@]1(Cc1ccccc1)C(=O)NCCN1CCOCC1,-1.73
2,COc1ccc(C(=O)Nc2cccc(CN3C(=O)[C@]4(O[C@H](CC(=O)N5Cc6ccccc6C[C@H]5CO)[C@@H]([Si](C)(C)c5ccc(OC)cc5)[C@@H]4C)c4ccccc43)c2)cc1,-0.891
3,C=CCN1C(=O)[C@@]2(O[C@@H](CCn3cc([C@H](O)c4ccccc4)nn3)[C@H]([Si](C)(C)c3ccc(OC)cc3)[C@H]2C)c2cc(N3C(=O)c4cccc5cccc3c45)ccc21,-2.42
4,CC(C)(C)N1CC=CC23O[C@@H]4/C=C\CCCOC(=O)C4[C@H]2C(=O)N(CCCCCO)[C@@H]3C1=O (some centres not stated),-0.119
5,CN(C)CCCC[C@@H]1NC(=O)[C@@H]2C[C@H](C(=O)NCCCCCCNC(=O)CS)[C@H](c3ccc(O)cc3)N2C1=O,0.0875
6,CC1CC/C=C\[C@H]2OC34C=CCN(CCN5CCOCC5)C(=O)[C@H]3N(CCCO)C(=O)[C@@H]4C2C(=O)O1 (some centres not stated),-0.479
7,COc1ccccc1CN1C(=O)c2ccccc2[C@](Cc2ccccc2I)(C(=O)NCC(C)C)[C@@H]1c1ccc(CO)cc1,1.11
8,COCC(=C=CC[C@H](O)c1ccccc1OCCO)C[C@H](O)COCc1ccccc1,0.623
9,O=C(NC1CC1)[C@@H]1c2ccccc2C(=O)N(Cc2ccc(OC(F)(F)F)cc2)[C@H]1c1ccc(CO)cc1,0.718
10,O=C1C2C=CC(C(O)c3c(F)cccc3Cl)N(Nc3ccc([N+](=O)[O-])cc3)C2C(=O)N1c1ccccc1 (configuration not stated),0.278
11,C[C@@H]1NC(=O)C([C@@H](C)OCc2ccccc2)NC(=O)[C@@]23C(=O)N[C@@H](Cc4ccccc4)C2[C@H](C)[C@@]2(C)O[C@H]2C3/C=C/C/C=C\CNC1=O (some centres not stated),-0.104
12,CC1CC/C=C\[C@H]2OC34C=CCN(c5ccc(Cl)cc5)C(=O)[C@H]3N(CCCCCCO)C(=O)[C@]4(C)C2C(=O)O1 (some centres not stated),0.485
13,CC1=C([C@H](O)CCc2ccccc2)[C@H](CO)n2c(=O)n(-c3ccccc3)c(=O)n2C1,0.12
14,CCOC(=O)C[C@H]1[C@H](OC(=O)Cc2ccc3c(c2)OCO3)[C@@H](NC(=O)Cc2ccc(OC)cc2)c2cc(OCCCO)ccc2N1C(=O)Cc1ccc(OC)cc1,1.02
15,COc1ccc(C(O)C2C=CC3C(=O)NC(=O)C3N2Nc2ccc(Cl)cc2Cl)c2ccccc12 (configuration not stated),-1.09
16,C=C1C(=O)C=C2CN(C(=O)c3ccccc3)[C@@](Cc3ccc(OC)cc3)(C(=O)OC)[C@@H]12,-4.1
17,COC(=O)[C@@]1(Cc2ccccc2)[C@H]2c3cc(C(=O)N(C)C)n(Cc4ccc(S(C)(=O)=O)cc4)c3C[C@H]2CN1C(=O)c1ccccc1,-0.668
18,CCCNC(=O)[C@@]1(c2ccc([N+](=O)[O-])cc2)CC(=O)N(C(C)C)[C@@H]1c1ccc(CO)cc1,0.123
